We go through 6 molecules from PubChem BioAssay (EPA / NIEHS).

Inconclusive results are not listed. Calls of active or inactive are those of the source. Rule for the calls, unless noted: active = hit-call score of the fitted dose curve at least 0.9, where 1 is the maximum; inactive = score below 0.9.

Test [1] concerns the target Retinoic acid receptor RXR-alpha (Homo sapiens) (UniProt P19793). Kind of test: ATG_RXRa_TRANS: Attagene TRANS-FACTORIAL HepG2 Assay for human Retinoid X Receptor alpha (RXRa) (AID 2283012; active = hit-call score of the fitted dose curve at least 0.9, where 1 is the maximum). A digest of the protocol:
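TRANS format reporting activity of exogenous RXRa-Gal4 chimera in transiently transfected HepG2, 24 h exposure. Reporter transcripts quantified by RT-PCR with capillary electrophoresis, with gain of signal scored relative to DMSO.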

Test [2] has as its target human Retinoid X Receptor beta (RXRb), RXRB (gene 6257) (UniProt P28702). Kind of test: ATG_RXRb_TRANS: Attagene TRANS-FACTORIAL HepG2 Assay for human Retinoid X Receptor beta (RXRb) (AID 2283013; active = hit-call score of the fitted dose curve at least 0.9, where 1 is the maximum). In outline:
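Readout is reporter transcript induction after 24 h dosing. It is measured by RT-PCR of total RNA followed by fluorescent capillary electrophoresis. HepG2 liver cells carry transfected multiple reporter units driven by an exogenous RXRb-Gal4 fusion; activity is relative to DMSO.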

In test [3] the target is human Thyroid Receptor alpha (THRa1), THRA (gene 7067) (UniProt P10827). Kind of test: ATG_THRa1_TRANS: Attagene TRANS-FACTORIAL HepG2 Assay for human Thyroid Receptor alpha (THRa1) (AID 2283014; active = hit-call score of the fitted dose curve at least 0.9, where 1 is the maximum). In outline: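 Transient HepG2 transfection, NR-Gal4 chimera driving GAL4-UAS reporters; 24 h compound exposure; total RNA, oligo(dT) RT, PCR, fluorescent primer extension, capillary electrophoresis. Upward direction vs DMSO control.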

Read-out in test [4]: E-selectin (Homo sapiens) (UniProt P16581)
Kind of test: BSK_3C_Eselectin: BioMAP Diversity Plus: 3C Assay for Eselectin Biomarker Activity (AID 2283015).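 For outcome: cell surface E-selectin protein quantified by ELISA 24 h after dosing.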 The conditions noted are these: primary human endothelial cells (HUVEC); actives raise or lower the signal. In outline:
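HUVEC, 3C stimulation; compound exposure 24 h; E-selectin by ELISA; gain- or loss-of-signal fitted bidirectionally vs DMSO baseline.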

Read-out in test [5]: Interleukin-1 alpha (IL1a), IL1A (gene 3552)
Kind of test: BSK_BE3C_IL1a: BioMAP Diversity Plus: BE3C Assay for Interleukin-1 alpha (IL1a) Biomarker Activity (AID 2283016). The conditions noted are these: primary human bronchial epithelial cells; actives raise or lower the signal. A digest of the protocol:
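IL-1a measured by ELISA after 24 h treatment of human primary bronchial epithelial cells, with gain or loss of signal fitted versus DMSO. Parallel cultures stained with SRB gauge overt cytotoxicity.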

Read-out in test [6]: Monocyte Chemoattractant Protein-1 (MCP1), CCL2 (gene 6347)
Kind of test: BSK_3C_MCP1: BioMAP Diversity Plus: 3C Assay for Monocyte Chemoattractant Protein-1 (MCP1) Biomarker Activity (AID 2283017). The following applies: primary human endothelial cells (HUVEC); actives raise or lower the signal. A digest of the protocol:
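HUVEC, 3C system; 24 h chemical exposure; MCP-1 by ELISA; bidirectional curve fit vs DMSO baseline.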

Read-out in test [7]: Monocyte Chemoattractant Protein-1 (MCP1), CCL2 (gene 6347)
Kind of test: BSK_4H_MCP1: BioMAP Diversity Plus: 4H Assay for Monocyte Chemoattractant Protein-1 (MCP1) Biomarker Activity (AID 2283018). The following applies: primary human endothelial cells (HUVEC); actives raise or lower the signal. A digest of the protocol:
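ELISA of MCP-1 (CCL2) 24 h after chemical dosing of HUVEC in the BioMAP 4H system. Gain or loss versus DMSO fitted; parallel SRB staining (560 nm) tracked overt cytotoxicity.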

Read-out in test [8]: Human Leukocyte Antigen - DR isotype (HLADR), HLA-DRA (gene 3122)
Kind of test: BSK_3C_HLADR: BioMAP Diversity Plus: 3C Assay for Human Leukocyte Antigen - DR isotype (HLADR) Biomarker Activity (AID 2283019).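 For outcome: ELISA of cell-surface HLA-DR on HUVEC 24 h after dosing.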 The following applies: primary human endothelial cells (HUVEC); actives raise or lower the signal. A digest of the protocol:
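HUVEC, 3C stimulation, 24 h post-dose; HLA-DR by ELISA; bidirectional curve fit vs DMSO baseline; gain or loss of signal scored.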

Read-out in test [9]: Interleukin-8 (IL8), CXCL8 (gene 3576)
Kind of test: BSK_3C_IL8: BioMAP Diversity Plus: 3C Assay for Interleukin-8 (IL8) Biomarker Activity (AID 2283020). The conditions noted are these: primary human endothelial cells (HUVEC); actives raise or lower the signal. In outline: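 IL-8 was measured by ELISA in HUVEC cultures 24 h after chemical dosing, with gain or loss of signal fitted relative to DMSO. Parallel SRB total-protein staining tracked overt cytotoxicity.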

Read-out in test [10]: Monokine induced gamma interferon (MIG), CXCL9 (gene 4283)
Kind of test: BSK_3C_MIG: BioMAP Diversity Plus: 3C Assay for Monokine induced gamma interferon (MIG) Biomarker Activity (AID 2283021).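 For AC50: MIG protein level measured by immunoassay in the treated endothelial cultures.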 The conditions noted are these: primary human endothelial cells (HUVEC); actives raise or lower the signal. In outline:
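ELISA measurement of MIG in human umbilical vein endothelial cells 24 h after treatment. Cytotoxicity tracked by SRB staining in parallel cultures; gain or loss of signal fitted relative to DMSO.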

Test [11] concerns the target human Vitamin D Receptor (VDR), VDR (gene 7421) (UniProt P11473). Kind of test: ATG_VDR_TRANS: Attagene TRANS-FACTORIAL HepG2 Assay for human Vitamin D Receptor (VDR) (AID 2283022; active = hit-call score of the fitted dose curve at least 0.9, where 1 is the maximum). A digest of the protocol: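 RT-PCR/capillary electrophoresis read-out of reporter mRNA induction in transiently transfected HepG2; 24 h dosing; chimeric NR-Gal4 (TRANS format); gain-of-signal fit against DMSO baseline.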

A short description of test [12]: BSK_3C_SRB: Viability Assessment in the BioMAP Diversity Plus: 3C Assay (AID 2283023).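 Note: fitted both ways against DMSO so a hit may be signal rise or drop.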 The conditions noted are these: primary human endothelial cells (HUVEC). A digest of the protocol: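 HUVEC, 24 h post-dose; 10% TCA fix, 0.1% SRB stain, A560 nm. Bidirectional curve fit vs DMSO negative control.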
Read-out in test [13]: Matrix Metallopeptidase 1 (MMP1), MMP1 (gene 4312)
Kind of test: BSK_BE3C_MMP1: BioMAP Diversity Plus: BE3C Assay for Matrix Metallopeptidase 1 (MMP1) Biomarker Activity (AID 2283024). The conditions noted are these: primary human bronchial epithelial cells; actives raise or lower the signal. In outline:
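ELISA measurement of MMP-1 after 24 h compound exposure of primary human bronchial epithelial cells. Changes in either direction fitted relative to DMSO; parallel SRB staining checked overt cytotoxicity.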

Test [14] can be described thus: BSK_3C_Vis: BioMAP Diversity Plus: 3C Assay for Morphology Visualization (AID 2283025).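 For AC50: light microscopy image of cell morphology used as background control.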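 Note: fitted both ways so gain or loss versus DMSO counts.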 The following applies: primary human endothelial cells (HUVEC). In outline:
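Light-microscopy visualization of HUVEC cultures at 24 h post-treatment, with DMSO as baseline for bidirectional fitting.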

Read-out in test [15]: Pselectin, SELP (gene 6403)
Kind of test: BSK_4H_Pselectin: BioMAP Diversity Plus: 4H Assay for Pselectin Biomarker Activity (AID 2283026). The conditions noted are these: primary human endothelial cells (HUVEC); actives raise or lower the signal. In outline: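 ELISA of surface P-selectin on HUVEC, 24 h after dosing, with parallel SRB staining (0.1% after 10% TCA fixation, 560 nm) for overt cytotoxicity. Activity fitted in both directions relative to DMSO.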

Test [16] can be described thus: BSK_4H_SRB: Viability Assessment in the BioMAP Diversity Plus: 4H Assay (AID 2283027).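 For AC50: curves fitted both ways versus DMSO so AC50 may be loss or gain.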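 Note: cells exposed to compound for 24 h before staining.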 The following applies: primary human endothelial cells (HUVEC). In outline: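 Cytotoxicity read-out in primary human endothelial cells: after 24 h compound exposure, cells were TCA-fixed (10%), stained with 0.1% SRB and absorbance taken at 560 nm. Values fitted in both directions relative to DMSO.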

Test [17] in a line: BSK_BE3C_SRB: Viability Assessment in the BioMAP Diversity Plus: BE3C Assay (AID 2283028).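 For AC50: fitted both ways so AC50 may mark signal gain or loss versus DMSO.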 The following applies: primary human bronchial epithelial cells. A digest of the protocol: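 Primary human bronchial epithelium; chemical dosing, 24 h; 10% TCA fix, 0.1% SRB stain, A560; bidirectional fit vs DMSO baseline.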
Read-out in test [18]: Thrombomodulin, THBD (gene 7056)
Kind of test: BSK_3C_Thrombomodulin: BioMAP Diversity Plus: 3C Assay for Thrombomodulin Biomarker Activity (AID 2283029). The following applies: primary human endothelial cells (HUVEC); actives raise or lower the signal. In outline: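 ELISA measurement of thrombomodulin on HUVEC surface 24 h after chemical dosing; activity fitted in both directions relative to DMSO vehicle.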

Read-out in test [19]: Vascular endothelial growth factor receptor 2 (Homo sapiens) (UniProt P35968)
Kind of test: BSK_4H_VEGFRII: BioMAP Diversity Plus: 4H Assay for Vascular endothelial growth factor receptor 2 (VEGFR2) Biomarker Activity (AID 2283031). The following applies: primary human endothelial cells (HUVEC); actives raise or lower the signal. In outline:
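HUVEC (human primary), 4H system; 24 h post-dose; VEGFRII by ELISA; bidirectional curve fit vs DMSO baseline; gain or loss of signal scored.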

Read-out in test [20]: Urokinase-type plasminogen activator receptor (uPAR), PLAUR (gene 5329)
Kind of test: BSK_4H_uPAR: BioMAP Diversity Plus: 4H Assay for Urokinase-type plasminogen activator receptor (uPAR) Biomarker Activity (AID 2283030). The conditions noted are these: primary human endothelial cells (HUVEC); actives raise or lower the signal. In outline: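 HUVEC, 24 h post-dose; uPAR by ELISA; bidirectional fit vs DMSO baseline.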

Sequence of human Thyroid Receptor alpha (THRa1), THRA (gene 7067) (P10827 whole entry, looked up, the tested form may be a part): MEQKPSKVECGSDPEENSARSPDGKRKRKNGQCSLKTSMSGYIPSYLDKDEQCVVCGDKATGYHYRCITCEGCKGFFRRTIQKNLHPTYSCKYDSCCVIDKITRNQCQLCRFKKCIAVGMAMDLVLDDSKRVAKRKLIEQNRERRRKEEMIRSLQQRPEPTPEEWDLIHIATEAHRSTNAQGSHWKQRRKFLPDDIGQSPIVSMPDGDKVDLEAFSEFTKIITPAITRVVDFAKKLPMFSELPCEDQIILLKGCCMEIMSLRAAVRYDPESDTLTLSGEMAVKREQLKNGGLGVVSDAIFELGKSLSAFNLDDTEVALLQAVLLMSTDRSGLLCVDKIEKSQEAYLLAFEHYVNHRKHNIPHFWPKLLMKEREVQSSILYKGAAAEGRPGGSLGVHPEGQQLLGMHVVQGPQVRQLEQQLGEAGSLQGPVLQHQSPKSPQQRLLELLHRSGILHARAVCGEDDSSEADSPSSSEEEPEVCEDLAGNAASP
Sequence of human Retinoid X Receptor beta (RXRb), RXRB (gene 6257) (P28702 whole entry, looked up, the tested form may be a part): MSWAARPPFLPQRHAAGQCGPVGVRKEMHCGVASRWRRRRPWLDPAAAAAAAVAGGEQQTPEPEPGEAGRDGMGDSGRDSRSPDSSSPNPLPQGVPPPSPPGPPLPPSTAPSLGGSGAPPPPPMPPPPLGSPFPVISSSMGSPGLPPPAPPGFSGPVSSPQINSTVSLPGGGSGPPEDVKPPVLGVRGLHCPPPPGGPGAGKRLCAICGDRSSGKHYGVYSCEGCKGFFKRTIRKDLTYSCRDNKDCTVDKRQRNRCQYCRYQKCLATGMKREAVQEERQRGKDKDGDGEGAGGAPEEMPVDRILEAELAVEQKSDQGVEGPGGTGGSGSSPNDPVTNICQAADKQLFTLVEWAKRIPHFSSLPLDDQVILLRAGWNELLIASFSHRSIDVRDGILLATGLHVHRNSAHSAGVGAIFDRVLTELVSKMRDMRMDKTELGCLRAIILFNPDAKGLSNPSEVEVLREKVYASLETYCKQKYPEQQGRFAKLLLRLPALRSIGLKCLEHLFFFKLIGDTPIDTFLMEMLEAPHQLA
Sequence of Retinoic acid receptor RXR-alpha (Homo sapiens) (P19793 whole entry, looked up, the tested form may be a part): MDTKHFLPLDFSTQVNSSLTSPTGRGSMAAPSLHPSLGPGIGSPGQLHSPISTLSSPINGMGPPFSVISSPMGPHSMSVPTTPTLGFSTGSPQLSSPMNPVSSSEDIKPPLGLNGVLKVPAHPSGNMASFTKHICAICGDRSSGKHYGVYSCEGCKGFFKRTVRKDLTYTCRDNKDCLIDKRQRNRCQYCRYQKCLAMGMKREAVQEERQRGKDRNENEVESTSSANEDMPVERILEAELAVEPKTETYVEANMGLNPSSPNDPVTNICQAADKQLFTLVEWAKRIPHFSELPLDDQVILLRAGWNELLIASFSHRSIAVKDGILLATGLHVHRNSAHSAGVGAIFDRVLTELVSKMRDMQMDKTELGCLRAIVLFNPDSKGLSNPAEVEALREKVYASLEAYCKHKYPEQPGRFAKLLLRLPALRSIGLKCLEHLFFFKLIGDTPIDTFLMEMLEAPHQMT
Sequence of E-selectin (Homo sapiens) (P16581 whole entry, looked up): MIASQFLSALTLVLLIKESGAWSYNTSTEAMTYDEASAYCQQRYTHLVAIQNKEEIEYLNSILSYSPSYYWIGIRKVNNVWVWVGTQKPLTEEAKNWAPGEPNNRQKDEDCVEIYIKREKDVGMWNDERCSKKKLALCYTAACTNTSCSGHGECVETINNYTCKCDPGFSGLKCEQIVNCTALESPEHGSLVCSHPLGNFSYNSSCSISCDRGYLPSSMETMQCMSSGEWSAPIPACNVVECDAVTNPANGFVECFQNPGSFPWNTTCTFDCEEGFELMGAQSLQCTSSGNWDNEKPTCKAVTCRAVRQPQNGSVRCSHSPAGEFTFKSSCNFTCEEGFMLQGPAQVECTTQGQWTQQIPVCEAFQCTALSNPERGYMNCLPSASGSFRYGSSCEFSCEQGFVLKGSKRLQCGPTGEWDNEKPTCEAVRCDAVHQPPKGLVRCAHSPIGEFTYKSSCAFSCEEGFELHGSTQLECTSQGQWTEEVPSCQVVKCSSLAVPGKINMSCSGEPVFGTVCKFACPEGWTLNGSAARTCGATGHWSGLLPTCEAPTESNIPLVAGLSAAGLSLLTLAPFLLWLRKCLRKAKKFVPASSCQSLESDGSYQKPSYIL
Sequence of human Vitamin D Receptor (VDR), VDR (gene 7421) (P11473 whole entry, looked up, the tested form may be a part): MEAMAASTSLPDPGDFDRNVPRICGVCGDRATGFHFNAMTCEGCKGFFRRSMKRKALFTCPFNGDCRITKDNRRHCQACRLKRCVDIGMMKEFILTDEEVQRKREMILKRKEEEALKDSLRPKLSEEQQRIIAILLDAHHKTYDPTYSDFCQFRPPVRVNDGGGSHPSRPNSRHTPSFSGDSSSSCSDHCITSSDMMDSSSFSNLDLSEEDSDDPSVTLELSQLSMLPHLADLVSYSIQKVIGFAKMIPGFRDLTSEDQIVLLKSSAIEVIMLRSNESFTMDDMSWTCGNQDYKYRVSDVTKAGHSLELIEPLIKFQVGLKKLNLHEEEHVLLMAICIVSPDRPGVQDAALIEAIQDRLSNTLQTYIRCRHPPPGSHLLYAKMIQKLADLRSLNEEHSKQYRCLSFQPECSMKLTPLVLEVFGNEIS

With `Cc1cc(N=Nc2ccccc2C)ccc1N`, the outcome in [1], in test [2], in test [3], in [4], in test [5] and in test [7] was inactive. Moreover, the outcome in test [10], in test [11], in test [13], in test [17] and in test [19] was inactive. Besides, the AC50 was 10.8 µM (active) in test [6]; 27.5 µM (active) in test [8]; 20 µM (active) in test [9]; 11.1 µM (active) in [12]; 39 µM (active) in test [14]; 29.1 µM (active) in [15]. Also, the results for the AC50 in [16] and in test [18] were 5.17 µM (active) and 3 µM (active), respectively.
With `c1ccc(N=Nc2ccccc2)cc1`, the result in test [1], in test [2], in [4], in [5], in test [6] and in [7] was inactive. The outcome in test [8], in test [9], in test [10], in [11], in [12] and in test [13] was inactive. Moreover, the outcome in [14], in test [15], in test [16], in [17], in test [18] and in test [19] was inactive.
Regarding `CCC[CH2][Sn]([Cl])([CH2]CCC)[CH2]CCC`, the AC50 was 0.245 µM (active) in test [1]; 0.0637 µM (active) in test [2]; 0.148 µM (active) in test [4]; 0.148 µM (active) in [5]; 0.148 µM (active) in test [6]; 3.62 µM (active) in test [7]. The AC50 in test [8] is 0.148 µM (active); in test [9] it was 0.155 µM (active); in [10] it was 0.148 µM (active); in [11], 1.92 µM (active); in test [12], 0.148 µM (active); in test [13], 0.148 µM (active). Also, the AC50 in [14] was 5.57 µM (active); in test [15], 0.148 µM (active); in test [16], 0.148 µM (active); in test [17], 0.148 µM (active). The result in test [3] was inactive.
In the case of `Cc1cccc(N)c1N`, the result in test [1], in test [3], in [5], in [6], in test [7] and in test [9] was inactive. For the same molecule, the outcome in test [10], in test [12], in test [13], in test [14], in test [15] and in [16] was inactive. Moreover, the result in [17], in test [20] and in test [19] was inactive. Moreover, the values for the AC50 in test [2], in test [4] and in [8] were 46.1 µM (active), 30.3 µM (active) and 25.9 µM (active), respectively.
As to `CNC(=O)Oc1cccc2c1OC(C)(C)C2`, the molecule was classed as inactive in [1], in test [3], in test [4], in test [5], in [6] and in test [7]. In addition, the outcome in test [8], in test [9], in test [10], in test [11], in test [12] and in [14] was inactive. Besides, the outcome in test [15], in [16], in [17] and in test [19] was inactive. Further, in [2], the AC50 is 58.7 µM (active).
In the case of `CCCCCCCCCCCCCN1CC(C)OC(C)C1` (configuration not stated), the results for the AC50 in test [1] and in test [2] were 26.4 µM (active) and 26.6 µM (active), respectively. Further, the molecule was classed as inactive in test [3], in test [4], in test [5], in [6], in test [7] and in test [8]. Also, the outcome in test [9], in test [10], in test [12], in test [13], in test [14] and in test [15] was inactive. Also, the outcome in test [16], in test [17], in test [20] and in test [19] was inactive.

What is called AC50 is the midpoint of the concentration-response curve, whichever way the signal moves.
